Results filed as inconclusive are left out. The source made the active and inactive calls. Rule for the calls: active = hit-call score of the fitted dose curve at least 0.9, where 1 is the maximum; inconclusive = response in the unintended direction; inactive = score below 0.9.

Peroxisome proliferator-activated receptor gamma (Homo sapiens), sequence (P37231 whole entry, looked up, the tested form may be a part): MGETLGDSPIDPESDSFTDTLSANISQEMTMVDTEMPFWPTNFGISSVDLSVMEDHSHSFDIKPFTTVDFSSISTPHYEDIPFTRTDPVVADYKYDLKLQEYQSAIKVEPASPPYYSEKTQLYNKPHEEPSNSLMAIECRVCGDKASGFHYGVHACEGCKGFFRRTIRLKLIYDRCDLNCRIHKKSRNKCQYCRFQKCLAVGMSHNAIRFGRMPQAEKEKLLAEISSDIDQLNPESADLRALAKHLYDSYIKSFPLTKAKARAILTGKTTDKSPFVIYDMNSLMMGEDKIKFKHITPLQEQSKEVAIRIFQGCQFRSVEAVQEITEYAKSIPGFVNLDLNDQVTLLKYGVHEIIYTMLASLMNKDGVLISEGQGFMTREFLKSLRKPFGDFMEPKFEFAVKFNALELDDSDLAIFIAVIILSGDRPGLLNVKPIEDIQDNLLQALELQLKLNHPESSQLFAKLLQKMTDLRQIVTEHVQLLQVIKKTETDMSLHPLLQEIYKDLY

This experiment addresses Peroxisome proliferator-activated receptor gamma (Homo sapiens) (UniProt P37231). As to the kind of experiment: OT_PPARg_PPARgSRC1_0480: Odyssey Thera (OT) 8-hour Protein-Complementation Assay for Peroxisome Proliferator-activated Receptor Gamma / SRC-1 Co-activator (AID 2283387).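 Note: nuclear to cytoplasmic split Venus YFP fluorescence ratio reporting PPARg SRC-1 interaction.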 Here is the method: OT_PPARg_PPARgSRC1_0480 is a cell-based assay that uses HEK293T, a human kidney cell line, with measurements taken at 8 hours after chemical dosing in a 384-well plate.OT_PPARg_PPARgSRC1_0480 is one of one assay component(s) measured or calculated from the OT_PPARg_PPARgSRC1_0480 assay. It is designed to make measurements of protein fragment complementation, a form of binding reporter, as detected with fluorescence intensity signals by Protein-fragment Complementation technology.Data from the assay component OT_PPARg_PPARgSRC1_0480 was analyzed into 1 assay endpoint. This assay endpoint, OT_PPARg_PPARgSRC1_0480, was analyzed in the positive analysis fitting direction relative to DMSO as the negative control and baseline of activity. Using a type of binding reporter, measures of receptor for gain-of-signal activity can be used to understand the binding at the pathway-level as they relate to the gene PPARG. Furthermore, this assay endpoint can be referred to as a primary readout, because the performed assay has only produced 1 assay endpoint. To generalize the intended target to other relatable targets, this assay endpoint is annotated to the nuclear receptor intended target family, where the subfamily is non-steroidal.
The OT PPARg/SRC-1 assay assessed receptor-chemical interactions using a rapidly maturing, intensely fluorescent mutant of YFP known as Venus, rationally dissected into two separate fragments. The fragments were obtained as follows: first, fragments coding for YFP1 and YFP2 (corresponding to amino acid residues 1-158 and 159-239 of the full length YFP, respectively) were generated by oligonucleotide synthesis (Blue Heron Biotechnology), and then PCR mutagenesis was used to generate the mutant fragments IFP1 and IFP2. Fusion constructs were transfected into HEK293T cells with a (Gly4Ser)2 linker between the PPARg/SRC-1 and YFP fragment genes to facilitate complementation when interacting proteins bring fragments into close proximity. The construct is transiently transfected in HEK293T cells 48 hours prior to treatment with test compounds. Cells are seeded into optical quality 384-well poly-D-lysine coated plates in MEM alpha medium (Invitrogen) supplemented with 10 percent FBS (Gemini Bio-Products) 1 percent penicillin and 1 percent streptomycin, and grown in 37C incubator equilibrated to 5 percent CO2. Cells are allowed to adhere for 24 hours prior to treatment with compounds of interest or controls for 8 hours. Cells are fixed in 4 percent formaldehyde and stained with Draq5 (BioStatus) to identify cells and subcellular compartment boundaries prior to signal detection. 8 Images per well were acquired on an Evotec Opera at 2 wavelengths (488 and 635nm), and the ratio of fluorescence in the nucleus relative to fluorescence in the cytoplasm (N/C Ratio) in the 488nm channel was calculated for a minimum of 350 cells per image.
Consider `Cc1ccc(N)cc1Cl`, for which the compound was called inactive.

As to `Fc1ccc(C2(Cn3cncn3)OC2c2ccccc2Cl)cc1` (stereo not given), the result was inactive.

Turning to `O=S(=O)(c1ccc(Cl)cc1)c1ccc(Cl)cc1`, the call was inactive.

For the compound `Oc1ccc(-c2ccccc2)cc1`, the compound was called inactive.

One may read the AC50 as the concentration at which the activity in the assay is half-maximal. Consider `O=C1C(Cl)=C(Cl)C(=O)c2ccccc21`, for which the AC50 is 11.8 µM (active).

As for `COc1ccc(C=O)cc1`, the outcome was inactive.

`COP(=O)(OC)OC`: the compound was classed as inactive.

`CC12CC1(C)C(=O)N(c1cc(Cl)cc(Cl)c1)C2=O` (stereo not given): the result was inactive.

On to `CC(C)(c1ccc(OCC2CO2)cc1)c1ccc(OCC2CO2)cc1` (stereo not given), for which the compound was called inactive.

Consider `C=C(C)C(=O)[O][Sn]([CH2]CCC)([CH2]CCC)[CH2]CCC`, for which the outcome was inactive.

With `O=C(Nc1ccc2[nH]ccc2c1)c1cc2cc(F)ccc2n1Cc1cccc(F)c1`, the compound was called inactive.

Take `CCOP(=S)(OCC)SCSP(=S)(OCC)OCC`: the outcome was inactive.

Turning to `ClC(Cl)=C(Cl)C(Cl)=C(Cl)Cl`, the compound was called inactive.

Take `COc1ccc(C=O)cc1OC`: the result was inactive.

As to `CC(=O)[O][Hg][c]1ccccc1`, the outcome was inactive.

For `COc1cc(-c2ccc(N)c(OC)c2)ccc1N`, the outcome was inactive.

As to `Cl/C=C\C[N+]12CN3CN(CN(C3)C1)C2`, the outcome was inactive.

On to `O=C/C=C/c1ccccc1`, for which the compound was called inactive.

For `CC1(C)Cc2cccc(O)c2O1`, the outcome was inactive.

Take `O=C1CCCN1`: the compound was classed as inactive.

For `C1CCC(NC2CCCCC2)CC1`, the outcome was inactive.

As for `CC1(C)CCC(Cc2ccc(Cl)cc2)C1(O)Cn1cncn1` (stereo not given), the result was inactive.

`CC(C)(C)c1cc(O)ccc1O`: the call was inactive.

In the case of `O=C1C2(Cl)C3(Cl)C4(Cl)C(Cl)(Cl)C5(Cl)C3(Cl)C1(Cl)C5(Cl)C24Cl` (stereo not given), the result was inactive.

In the case of `CCN1CCC2(CC1)COc1cc3c(cc12)N(C(=O)c1ccc(-c2ccc(-c4nnc(C)o4)cc2C)cc1)CC3`, the outcome was inactive.

On to `COP(=O)(OC)O/C(=C\Cl)c1cc(Cl)c(Cl)cc1Cl`, for which the compound was classed as inactive.

With `COc1cc(OC)nc(NC(=O)NS(=O)(=O)c2ncccc2C(=O)N(C)C)n1`, the compound was called inactive.

For `O=c1[nH]c(=O)[nH]c(=O)[nH]1`, the call was inactive.

In the case of `CC(C)(OO)c1ccccc1`, the outcome was inactive.

On to `N#CN=C(N)N`, for which the compound was called inactive.

On to `CC(C)C1CCC(Cc2ccc(Cl)cc2)C1(O)Cn1cncn1` (stereo not given), for which the compound was called inactive.

For the compound `CNC`, the compound was called inactive.

Take `COP(=S)(OC)Oc1ccc(Sc2ccc(OP(=S)(OC)OC)cc2)cc1`: the compound was called inactive.

With `C[C@]12CCC(=O)C[C@@H]1CC[C@@H]1[C@@H]2CC[C@]2(C)[C@@H](O)CC[C@@H]12`, the outcome was inactive.

With `O=C(NCO)NCO`, the call was inactive.

On to `OCc1ccco1`, for which the outcome was inactive.

As for `C=CCc1ccc(OC)cc1`, the compound was called inactive.

`CC(C)(c1ccccc1)c1ccc(O)c(C(C)(C)c2ccccc2)c1`: the outcome was inactive.

Consider `CC(C)OC(=O)Nc1ccccc1`, for which the compound was called inactive.

For the compound `Cc1ccccc1C(=O)Nc1cccc(OC(C)C)c1`, the compound was called inactive.

The values are drawn from PubChem BioAssay (EPA / NIEHS).
